This is part of a sample that, as a whole, favours compounds with a hit. Of some 83,000 tested, about 20% had one in any assay.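 Cell lines were cultured in 96-well plates, exposed to a single compound concentration, and assessed for percent growth 48 hours later.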 Calls of active or inactive are those of the source. Rule for the calls: active = growth percent below 10; inactive = the rest.
Tests used:
Test in all cases: NCI-60 one-dose screen, 48 h (100 = growth as untreated, 0 = no growth, -100 = all killed)
Settings in all cases: 10 µM unless noted
[1] = system: EKVX NSCLC
[2] = system: SN12C renal
[3] = system: UO-31 renal
[4] = system: TK-10 renal
[5] = system: ACHN renal
[6] = system: CAKI-1 renal
[7] = system: A498 renal
[8] = system: CCRF-CEM leukemia
[9] = system: MOLT-4 leukemia
[10] = system: SK-MEL-2 melanoma

Measured: growth

C=CCNC(=O)/C(=C/c1cccc([N+](=O)[O-])c1)NC(=O)c1ccccc1
inactive: [1] 108% | [2] 103% | [3] 90% | [4] 101% | [5] 94% | [6] 90.6% | [7] 130% | [8] 90.6% | [9] 101%

O=CNc1ccc2c(c1)Cc1cc([N+](=O)[O-])ccc1-2
inactive: [1] 36% | [2] 38.9% | [3] 33.3% | [4] 37.6% | [5] 56.6% | [6] 29.9% | [7] 39.2% | [8] 20.9% | [9] 29.7%

Cc1[nH]c(=O)[nH]c(=O)c1CCSSCCc1c(C)[nH]c(=O)[nH]c1=O
inactive: [10] 102% | [2] 104% | [3] 83.3% | [5] 104% | [6] 97.1% | [7] 107% | [9] 100%

CCCCCCCSc1ncnc2[nH]ncc12
inactive: [10] 72.7% | [2] 86.1% | [4] 81.1% | [5] 88.7% | [7] 88.7% | [8] 76% | [9] 75.4%

CCOC(=O)C(C(=O)OCC)C1CCCCC1
inactive: [10] 110% | [2] 106% | [3] 91.8% | [4] 101% | [5] 102% | [7] 107% | [9] 102%

COc1cc(-c2nc3sc4c(c3c(=O)[nH]2)CCCCCC4)cc(OC)c1OC
inactive: [10] 16.4% | [2] 22.1% | [5] 44.5% | [6] 19.9% | [8] 14.3% | [9] 14.6%
active: [7] -12.3%

[N-]=[N+]=NCc1ncc(-c2ccc(C(F)(F)F)cc2)c(NC2CCCCCC2)n1
inactive: [10] 78.2% [50 µM] | [2] 85.2% [50 µM] | [3] 50% [50 µM] | [5] 73.1% [50 µM] | [6] 84.3% [50 µM] | [7] 82.5% [50 µM] | [9] 54.7% [50 µM]

C/C(=C\CCc1ccsc1)CC/C=C(\C)CCCN1CCSCC1
inactive: [10] 89.3% | [2] 78.9% | [3] 59.9% | [4] 108% | [5] 94.7% | [6] 87.5% | [8] 73.7% | [9] 81.2%

O=Cc1ncc(-c2ccc(C(F)(F)F)cc2)c(NC2CCCCCC2)n1
active: [10] -79.8% [100 µM] | [2] -87.4% [100 µM] | [3] -90.8% [100 µM] | [4] -94.9% [100 µM] | [5] -99.5% [100 µM] | [7] -73.1% [100 µM] | [9] -60% [100 µM]

NC(=O)c1cc(Cl)ccc1NC(=O)c1ccccc1-c1ccccc1
active: [10] -12.2% | [8] 7.4%
inactive: [2] 51.9% | [4] 41.6% | [5] 34.9% | [6] 26.4% | [9] 13.3%

COc1ccc(-c2nnc3c4[nH]cnc4ncn23)c(OC)c1
active: [9] 8.73%
inactive: [10] 29.9% | [2] 55.3% | [3] 23.3% | [5] 28.2% | [6] 20.9% | [7] 80.4% | [8] 12.6%

COc1cccc(C=Nc2cc(C(C)C)c(O)cc2C)c1O
inactive: [10] 102% | [2] 95% | [3] 72.4% | [4] 99.8% | [5] 100% | [7] 75.7% | [8] 35% | [9] 98.2%

COc1ccc(-c2c3c(N)nc(-c4ccncc4)nc3nc3c2c(C)nn3-c2ccccc2)cc1
inactive: [10] 48.1% | [2] 83.7% | [3] 85.4% | [4] 47% | [6] 36% | [7] 73.2% | [9] 51.2%
active: [5] 3.79%

COc1cc(-c2n[nH]nc2-c2ccccn2)cc(OC)c1OC
inactive: [1] 94.6% | [2] 89.7% | [3] 87.7% | [4] 151% | [5] 94.8% | [6] 124% | [7] 118% | [8] 97.7% | [9] 96.6%

CC(=O)O[C@H]1CC[C@@]2(C)C(=CC[C@@H]3[C@@H]2CC[C@]2(C)C(c4cccnc4)=CC[C@@H]32)C1
inactive: [1] 49.5% | [2] 96.7% | [3] 33.5% | [4] 90.8% | [5] 44.7% | [7] 91.5% | [8] 48.3% | [9] 46%

O=C(Nc1nc2ccc(OC(F)(F)F)cc2s1)c1ccc(F)cc1
inactive: [1] 15.6% | [2] 13.3% | [4] 21.8% | [8] 32.1% | [9] 13.8%
active: [3] -4.24% | [5] 7.56% | [6] 6.43%

O=C(Nc1nc(-c2ccc(Cl)cc2)cs1)c1cc(-c2ccc(Br)cc2)nc2ccc(Cl)cc12
inactive: [1] 77.3% | [2] 35.8% | [3] 34.7% | [4] 130% | [5] 63.6% | [6] 81.4% | [8] 39.2% | [9] 18.5%

COc1cc(/C=N/OC(=O)Nc2ccccc2)cc(OC)c1OC
inactive: [1] 117% | [2] 94.4% | [3] 69% | [4] 99% | [5] 107% | [6] 110% | [8] 98.1% | [9] 100%

COc1ccc(C2=NN(C(C)=O)C(c3cccc(Nc4ccnc5cc(Cl)ccc45)c3)C2)cc1 (centres undefined)
inactive: [1] 64.7% | [2] 48.5% | [3] 37.5% | [4] 58.3% | [5] 60.8% | [7] 33.1% | [8] 40.8% | [9] 22.3%

COc1ccc2c(=O)c(OC)c(-c3cc(OC)c(OC)c(OC)c3)oc2c1
inactive: [1] 109% | [2] 77% | [4] 124% | [5] 92.2% | [7] 96.1% | [8] 93.4% | [9] 99.6%
active: [3] -82.5%

CCN(CC)c1ccc(C(=C2C=CC(=[N+](CC)Cc3cccc(S(=O)(=O)O)c3)C=C2)c2ccc(N(CC)Cc3cccc(S(=O)(=O)O)c3)cc2)cc1
inactive: [1] 33.2% | [2] 22.8% | [3] 45.4% | [4] 69.5% | [5] 77.3% | [7] 36% | [8] 12.4% | [9] 48%

CCN(CC)CCOCC[C@H]1CC[C@H]2[C@@H]3[C@H](C)Cc4cc(OS(N)(=O)=O)ccc4[C@H]3CC[C@]12C
active: [1] -23.4% | [2] -62.9% | [3] -80.8% | [4] -56.8% | [5] -65.9% | [6] -73.9% | [7] -91.6% | [8] -26.8% | [9] -52.2%

O=C(Nc1nc2c(C(F)(F)F)cccc2s1)c1cc(Cl)ccc1O
inactive: [1] 11.1% | [4] 10.2% | [8] 10.7%
active: [2] -4.79% | [3] -10.9% | [5] 5.28% | [7] -36.9% | [9] -8.05%

O=C(/C=C(\Nc1ccccc1)c1ccccc1)c1cn(-c2ccc([N+](=O)[O-])cc2)nn1
inactive: [1] 100% | [2] 104% | [3] 69% | [4] 118% | [5] 94.6% | [6] 108% | [7] 96.2% | [8] 71.4% | [9] 64.3%

Cc1sc2nc(NCCc3cccs3)[nH]c(=O)c2c1C
inactive: [1] 85.5% | [2] 87.7% | [3] 90% | [4] 96.8% | [5] 96.1% | [7] 70.7% | [8] 81.9% | [9] 75.3%

CC(=O)N1N=C(c2ccc(Nc3nc(NCCO)nc(NCCO)n3)cc2)CC1c1ccc(Cl)cc1 (centres undefined)
inactive: [1] 91.9% | [2] 98.8% | [3] 96.9% | [4] 83.3% | [5] 96.4% | [7] 102% | [8] 114% | [9] 116%

O=C(COc1ccc(/C=C2\Cc3ccccc3C2=O)cc1)c1ccc(Cl)cc1
active: [3] -7.83%
inactive: [1] 101% | [2] 98.9% | [4] 133% | [5] 107% | [6] 78.2% | [7] 108% | [8] 95.2% | [9] 95.9%

c1ccc(Nc2ccc(Nc3nc(-c4ccccc4)nc4ccccc34)cc2)cc1
inactive: [1] 87.1% | [2] 87.9% | [3] 63.7% | [4] 98.5% | [5] 81.3% | [6] 71.2% | [8] 52.7% | [9] 53%

COc1cc(/C=N/NC(=O)c2ccc(C(F)(F)F)nc2Nc2cc(Cl)ccc2C)cc(OC)c1OC
inactive: [1] 93.6% | [2] 93.9% | [3] 103% | [4] 119% | [5] 104% | [6] 77.5% | [7] 100% | [8] 51.5% | [9] 61.8%

CC(=O)N1N=C(c2ccc3c(c2)OCO3)CC1c1c(C)nn(-c2ccccc2)c1N(C)Cc1ccccc1 (centres undefined)
inactive: [1] 72.9% | [2] 72.9% | [3] 51.9% | [4] 80.9% | [5] 81.3% | [7] 67.4% | [8] 69.5% | [9] 41.9%

O=C1Nc2ccc(C(=O)O)c(O)c2C1=O
inactive: [1] 97.8% | [2] 107% | [3] 91.7% | [4] 107% | [5] 104% | [6] 92.2% | [7] 102% | [8] 94.9% | [9] 110%

Reference: PubChem BioAssay (NCI)
